Compounds with a hit are over-represented: about 7.5% of the library has one in this group of screens.
ELG1 genotoxic: induces genotoxicity in HEK293T cells with luciferase-tagged ELG1 | HEK293T ELG1-luciferase reporter, luminescence, 16 h | Potency, µM (doses to about 46 µM), inactives show at the top dose activity change, positive = activation, usual class: activators | AID 504466 | actives 1.3% (n = 330,000); note: % of control where 0% means no effect; nearly all actives have a fitted effect of over 60% in size
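Luminescence read-out: rising ELG1-luciferase signal, reflecting elevated ELG1 protein under genetic stress, flags genotoxic compounds. Cells were treated for 16 hr at 37 °C before ONE-Glo detection.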
NPC1 promoter act: activators of NPC1 promoter. Potency, µM (highest dose often 9.22 µM), for inactives: top-dose activation, actives largely listed as activators. actives 2.4% (n = 320,000). Huh7 NPC1 promoter luciferase reporter, 24 h; note: % of control where 0% means no effect; nearly all actives have a fitted effect of over 60% in size
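In 1536-well qHTS, Huh7 cells harboring an NPC1 promoter–luciferase construct received compound for 24 h; activation was quantified by luminescence following luciferase reagent addition.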
Luc counter: blocks Kinase-Glo luciferase, a counter-screen artifact; Q27757; Kinase-Glo luciferase, ATP luminescence, 8 min; Potency, µM (highest dose often 38.3 µM), for inactives: at the highest dose activity change, negative = inhibition, actives largely listed as inhibitors; actives 0.28% (n = 200,000); AID 1379; note: % is set by controls: 0 for no effect and ±100 for the full control effect; nearly all actives have a fitted effect of over 60% in size
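Recombinant Kinase-Glo luciferase, 10 uM ATP (linear range), luciferin; imidazole pH 7.2 / KCl / MgCl2 / Tween / BSA buffer; 8 min RT; luminescence.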
SMN2 splice enh: enhancers of SMN2 splice variant expression; HEK293 SMN2-luciferase splicing reporter, luminescence, 30-36 h; actives 2.8% (n = 210,000); AID 1458; Potency, µM (titrated, usually from 46.1 µM), without a hit: at the top dose activity change, positive = activation, most hits filed as activators; note: % of control where 0% means no effect; nearly all actives have a fitted effect of over 55% in size
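qHTS luciferase splicing reporter: luminescence rises when SMN2 exon 7 is included in transfected HEK293 cells. Compound exposure lasted 30-36 h at 37C, with 4.5 mM final sodium butyrate as control, followed by a ONE-Glo read.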
Rab9 promoter act: Rab9 promoter activation; Huh7 Rab9 promoter-luciferase reporter, luminescence, 24 h; Potency, µM (series often up to 9.22 µM), for inactives: top-dose activation, negative = inhibition, hits mostly activators; actives 2.8% (n = 320,000); AID 485297; note: % of control where 0% means no effect; nearly all actives have a fitted effect of over 60% in size
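Promoter activation is measured as luciferase luminescence in Huh7 cells stably transfected with a Rab9 promoter–luciferase construct, following 24 h compound exposure at 37 °C and 10 min reagent incubation at ambient temperature.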
FLuc modulator: counter-screen for miR-21 project: firefly luciferase inhibitors or activators; P08659; purified FLuc, Km substrates, luminescence inhibition; Potency, µM (titrated, usually from 57.5 µM), for inactives: at the highest dose activity change, negative = inhibition, hits mostly inhibitors; actives 6.9% (n = 360,000);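 note: plate controls were vehicle for no effect and reference inhibitor for full effect; nearly all actives have a fitted effect of over 55% in size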
Target sequence (P08659 whole entry, looked up): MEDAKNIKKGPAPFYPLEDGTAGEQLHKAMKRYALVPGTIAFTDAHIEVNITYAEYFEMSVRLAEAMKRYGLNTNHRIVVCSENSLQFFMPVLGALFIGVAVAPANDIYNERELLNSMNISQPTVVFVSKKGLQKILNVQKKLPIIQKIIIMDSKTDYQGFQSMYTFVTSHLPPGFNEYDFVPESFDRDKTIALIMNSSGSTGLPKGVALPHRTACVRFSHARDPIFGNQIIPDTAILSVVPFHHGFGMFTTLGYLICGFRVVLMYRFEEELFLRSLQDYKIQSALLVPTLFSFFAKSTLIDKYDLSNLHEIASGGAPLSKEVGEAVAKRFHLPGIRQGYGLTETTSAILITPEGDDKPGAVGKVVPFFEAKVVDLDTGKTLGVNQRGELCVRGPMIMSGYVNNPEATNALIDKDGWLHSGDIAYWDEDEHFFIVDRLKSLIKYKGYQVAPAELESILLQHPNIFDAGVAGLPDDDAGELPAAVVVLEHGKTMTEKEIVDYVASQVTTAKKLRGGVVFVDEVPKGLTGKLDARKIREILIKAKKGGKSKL
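Biochemical qHTS of compounds, final roughly 60 µM downward over six points, against 10 nM purified firefly luciferase using Km concentrations of substrates (10 uM D-luciferin, 10 uM ATP) in Tris acetate pH 7.5 buffer; luminescence output.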
* hit, by the source's call; ? = inconclusive; . = no result given; [ ] = dose if it differs, or a comment. Calls come from the whole dose curve; as a rule, active = well fitted curve in the direction sought with a large enough effect; inconclusive = small, poorly fitted or top-dose-only effect, or another doubt; inactive = no such curve, though single readings can be large; an effect the other way counts as inactive or inconclusive. Potency is the fitted concentration of half-maximal effect.

SMILES	ELG1 genotoxic	NPC1 promoter act	Luc counter	SMN2 splice enh	Rab9 promoter act	FLuc modulator
CC(=O)c1ccc(NC(=O)C(Cc2ccccc2)NS(=O)(=O)c2ccc3c(c2)CCC(=O)N3)cc1 (stereo unspecified)	.	.	.	10%	.	-2%
Cc1ccc(CNc2ccc3c(c2)ncn3C(C)(C)C)cc1	?	1.8µM*	2%	10µM*	4µM*	9.5µM*
CC(=O)c1cccc(OCc2cc(C(=O)NCc3nc(C)c(C)s3)no2)c1	?	?	.	.	?	17µM*
Cc1ccc(S(=O)(=O)Oc2cc(N)c3c(n2)CCC3)cc1	1%	-2%	-8%[7.66 µM]	-15%[9.22 µM]	7%	3%
O=[N+]([O-])c1cc(-c2nc(-c3ccco3)no2)ccc1NCc1ccccc1	.	.	.	.	.	15µM*
COc1cccc(NC(=O)CSc2ccccn2)c1	?	?	12%	?	?	15µM*
COc1ccc(OC)c(CNC(=O)c2nn(-c3ccc(OC)c(Cl)c3)c(=O)c3c2c2ccccc2n3C)c1	.	.	.	10%	.	1%
COc1ccc(Cl)cc1C(=O)Nc1cccnc1Cl	8%	17%	.	.	11%	-13%
O=C(NCCc1ccccc1)c1sc2ncccc2c1-n1cccc1	.	.	.	.	.	-15%
COc1ccc(Nc2nnc(SCC(=O)NC3CCS(=O)(=O)C3)s2)cc1 (stereo unspecified)	11%	22%	.	.	23%	5.4µM*
CCN(c1ccc(NS(=O)(=O)c2cc(Cl)ccc2Cl)cc1)C(C)C	5%	0%	2%	-25%	13%	-2%
CCN(CC)c1ccc2cc(-c3nc4ccccc4n3C)c(=O)oc2c1	?	?	15%	?	16%	1.9µM*
S=c1nc(COc2ccccc2)[nH]c2ccccc12	16%	?	.	.	?	24µM*
Cc1cccc(C(=O)Nc2ccn(C)n2)c1	?	?	.	.	2.5µM*	?
CC(C)(C)c1cccc(OCCCSc2ncccn2)c1	3%	-1%	-3%	-20%	4%	?
CC(C)(C)C(=O)OCc1cn(-c2ccccc2)nn1	14%	?	-1%	8%	13%	?
N#C/C(=C\Nc1ccccn1)C(=O)c1ccco1	.	.	0%[7.66 µM]	5%[9.22 µM]	.	.
N#Cc1c(/N=C/C=C/c2ccccc2)sc2c1CCCC2	6%	23%	-3%	-11%	?	6.7µM*
COc1ccccc1NC(=O)COC(=O)C12CC3CC(CC(Cl)(C3)C1)C2	1%	-1%	0%	0%	0%	15µM*
O=C(N/N=C1/CC2CCC1C2)c1cc2ccccc2cc1O (stereo unspecified)	-3%	16%	.	.	4%	15µM*
COc1ccc(-c2ccc(C(=O)O)o2)c([N+](=O)[O-])c1	-3%	-4%	3%	13%	-2%	-20%
Cc1cc(Cl)ccc1OCCCC(=O)OCC(N)=O	1%	-7%	0%	17%	-12%	27µM*
Clc1ccc(-c2nnc(SCc3ccon3)o2)c(Cl)c1	1.2µM*	0.35µM*	-4%	2.8µM*	0.5µM*	1.2µM*
CCOC(=O)c1c(C)c(C(=O)Nc2ccc3c(c2)OCCO3)c(C)n1C	8%	10%	0%	?	19%	?
CCNC(=O)NC(=O)COC(=O)c1ccccc1SCC(=O)NC(=O)NCC	?	1.6µM*	-23%	8.9µM*	2.8µM*	5.4µM*
SMILES	ELG1 genotoxic	NPC1 promoter act	Luc counter	SMN2 splice enh	Rab9 promoter act	FLuc modulator
COc1ccc(-c2csc(Nc3cc(C)ccn3)n2)cc1OC	5%	?	.	.	?	11µM*
COc1cccc(CC(=O)N2CCC(n3nccc3NC(=O)C3CC3)CC2)c1	14%	9%	.	.	4%	-2%
O=c1c(Cl)c(N2CCN(c3ccc(F)cc3)CC2)cnn1-c1nc2ccccc2s1	?	29%	-3%	13µM*	?	19µM*
COc1ccccc1-c1nnc(SCC(=O)N2CCCCC2)o1	4%	28%	.	.	27%	-10%
CCc1nnc(NC(=O)CSc2ccc(-c3ccc(F)cc3)nn2)s1	?	2%	-2%	?	-3%	11µM*
Cc1ccc(SCC(=O)c2c(C)nc3cc(C)ccn23)cc1	5%	-6%	3%	10%	-2%	0%
Cc1csc(NC(=O)c2cc(C)nc3ccccc23)n1	-7%	-7%	-1%	-1%	-2%	-9%
COc1cccc(C2=Nc3cccc4cccc(c34)N2)c1	2%	?	-4%	1%	18%	12µM*
CN=C1S/C(=C\c2ccc(N3CCCC3)c(F)c2)C(=O)N1C	?	27%	1%	?	?	4.8µM*
COc1ccccc1NC(=O)CSc1nnc(-c2ccc(C)cc2)o1	?	1.6µM*	-2%	2.5µM*	1.3µM*	-11%
O=C(COc1ccccc1)Nc1ccc2c(c1)nc1n2CCSC1	?	?	-5%	10%	4µM*	21µM*
Cc1ccc(C(=O)CSc2nc(C)cc(C)c2C(=O)Nc2cccc(C)c2)cc1	.	.	.	.	.	-13%
O=C(Nc1cccnc1)c1cc(-c2cc(Cl)ccc2O)n[nH]1	17%	2.8µM*	.	.	?	2.4µM*
Cc1ccc2ccccc2c1[N+](=O)[O-]	.	.	.	6%	.	.
CC(=O)c1[nH]c(C)c(C(=O)NCc2ccc(Cl)cc2)c1C	.	.	.	.	.	-9%
Cc1ccc(NC(=O)NNC(=O)CN2C(=O)COc3ccccc32)cc1	1%	-2%	.	.	0%	?
COc1ccc(/C(N)=N/OC(=O)C2CCCCC2)cc1	8.2µM*	2.8µM*	.	.	?	8.5µM*
Cn1cnnc1SCC(=O)Nc1ccc2nc(SCc3ccccc3F)sc2c1	?	2.8µM*	0%	?	1.6µM*	6.7µM*
CC1CCN(S(=O)(=O)c2ccc(C(=O)Nc3ccccn3)cc2)CC1	21µM*	?	.	.	22%	?
Cc1ccc(C(=O)Nc2ccc(O)cc2C(=O)O)cc1C	8%	2%	-10%	-13%	-32%	3.4µM*
COc1ccc(CNc2ccc(-c3ccccc3OC)nn2)cc1	1%	11%	2%	6%	3%	-16%
COc1cc(/C=C2\COC/C(=C\c3ccc(O)c(OC)c3)C2=O)ccc1O	-17%	-11%	.	.	-43%	17µM*
CC(C)c1ccc(NC(=O)CCNC(=O)N2CC(=O)Nc3ccccc32)cc1	1%	-14%	.	.	2%	-1%
Cc1cc(C)c(-c2nc3ccccc3s2)[nH]1	?	4%	.	.	9%	4.8µM*
Cc1cc(NC(=S)NC(=O)C2CC2)ccc1Br	4%	-13%	.	.	22%	24µM*
Cc1cc(SCC(=O)N/N=C/c2ccc(O)c(O)c2)c(C)cc1Br	-9%	-7%	-2%	18%	1%	6%
